Data taken from article PMC7862700, “An all-to-all approach to the identification of sequence-specific readers for epigenetic DNA modifications on cytosine”.

Tests used:
Assay in all cases: DAPPL (digital affinity profiling via proximity ligation, sequencing); 10 mM Tris-HCl pH 7.5, 50 mM NaCl, 1 mM DTT, 4% glycerol, room temperature, 30 min; GST-TFs on glutathione beads, 16-mer random dsDNA library, 0.1% formaldehyde crosslink after washing; high values mean tight binding
Conditions in all cases: protein: recombinant; tags: N-terminal GST; dsDNA, one strand shown
ERF = target: T1, ERF (Homo sapiens, UniProt P50548 1-548)
T1 sequence: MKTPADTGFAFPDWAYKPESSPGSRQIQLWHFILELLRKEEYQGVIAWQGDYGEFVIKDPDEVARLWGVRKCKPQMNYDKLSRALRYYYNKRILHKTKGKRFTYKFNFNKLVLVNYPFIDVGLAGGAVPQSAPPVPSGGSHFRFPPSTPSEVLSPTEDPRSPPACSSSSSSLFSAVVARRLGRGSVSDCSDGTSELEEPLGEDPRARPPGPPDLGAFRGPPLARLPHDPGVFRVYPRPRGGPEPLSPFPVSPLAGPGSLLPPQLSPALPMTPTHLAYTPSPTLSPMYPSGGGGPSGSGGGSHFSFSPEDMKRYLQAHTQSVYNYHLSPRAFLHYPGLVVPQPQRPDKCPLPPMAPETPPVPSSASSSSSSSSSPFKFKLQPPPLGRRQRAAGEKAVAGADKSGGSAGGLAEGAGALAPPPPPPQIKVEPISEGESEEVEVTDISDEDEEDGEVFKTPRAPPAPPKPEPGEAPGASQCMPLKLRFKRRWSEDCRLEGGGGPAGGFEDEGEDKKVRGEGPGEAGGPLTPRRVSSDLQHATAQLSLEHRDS
Method in brief: (§1)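 Binding signal is defined as a hexamer's read frequency for one factor over its frequency for the tag-only sample. To obtain reads, GST-fused human transcription factors were expressed in yeast, captured on glutathione beads, barcoded with DNA and pooled with that sample. Pools met 200 nmole of a 16-mer random double-stranded DNA library in Tris/NaCl/DTT/glycerol buffer for 30 min at room temperature before washing, 0.1% formaldehyde crosslinking, proximity ligation (BsaI/T4 ligase, 1 h, 37 °C), PCR and Illumina NextSeq500 sequencing.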

ETV3L = target: T2, ETV3L (Homo sapiens, UniProt Q6ZN32 1-361)
T2 sequence: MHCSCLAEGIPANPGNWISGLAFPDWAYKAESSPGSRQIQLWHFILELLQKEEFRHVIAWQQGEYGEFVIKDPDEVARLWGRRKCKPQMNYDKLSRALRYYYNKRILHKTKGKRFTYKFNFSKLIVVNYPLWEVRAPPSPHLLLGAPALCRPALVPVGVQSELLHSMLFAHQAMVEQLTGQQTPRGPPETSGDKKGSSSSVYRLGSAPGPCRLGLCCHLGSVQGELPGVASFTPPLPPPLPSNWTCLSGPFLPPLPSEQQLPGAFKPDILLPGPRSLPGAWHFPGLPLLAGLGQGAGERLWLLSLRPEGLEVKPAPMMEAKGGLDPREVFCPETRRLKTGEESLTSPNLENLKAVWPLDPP
Method in brief: as §1

ETS2 = target: T3, ETS2 (Homo sapiens, UniProt P15036 1-469)
T3 sequence: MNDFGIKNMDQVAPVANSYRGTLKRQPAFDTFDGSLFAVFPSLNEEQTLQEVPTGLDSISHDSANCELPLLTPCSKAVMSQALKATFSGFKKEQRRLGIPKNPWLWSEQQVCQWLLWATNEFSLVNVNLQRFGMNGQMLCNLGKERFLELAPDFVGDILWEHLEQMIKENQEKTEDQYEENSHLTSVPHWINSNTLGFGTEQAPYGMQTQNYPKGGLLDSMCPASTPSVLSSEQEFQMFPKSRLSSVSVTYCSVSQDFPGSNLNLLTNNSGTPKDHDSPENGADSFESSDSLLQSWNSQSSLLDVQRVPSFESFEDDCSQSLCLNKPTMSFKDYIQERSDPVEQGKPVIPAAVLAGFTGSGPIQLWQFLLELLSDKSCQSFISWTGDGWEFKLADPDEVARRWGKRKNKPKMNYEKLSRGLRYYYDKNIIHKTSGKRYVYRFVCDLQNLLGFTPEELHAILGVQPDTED
Method in brief: as §1

SPDEF = target: T4, SPDEF (Homo sapiens, UniProt O95238 1-335)
T4 sequence: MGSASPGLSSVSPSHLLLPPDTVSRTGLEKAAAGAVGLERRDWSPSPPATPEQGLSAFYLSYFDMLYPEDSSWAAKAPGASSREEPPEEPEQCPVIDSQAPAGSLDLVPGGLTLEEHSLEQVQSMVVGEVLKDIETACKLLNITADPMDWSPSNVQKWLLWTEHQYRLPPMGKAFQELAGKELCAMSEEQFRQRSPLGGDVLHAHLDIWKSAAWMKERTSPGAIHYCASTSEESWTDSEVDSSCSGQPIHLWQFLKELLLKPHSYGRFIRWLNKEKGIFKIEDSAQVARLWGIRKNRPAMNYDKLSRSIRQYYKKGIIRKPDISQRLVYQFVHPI
Method in brief: as §1

ETV3 = target: T5, ETV3 (Homo sapiens, UniProt P41162-2 1-143)
T5 sequence: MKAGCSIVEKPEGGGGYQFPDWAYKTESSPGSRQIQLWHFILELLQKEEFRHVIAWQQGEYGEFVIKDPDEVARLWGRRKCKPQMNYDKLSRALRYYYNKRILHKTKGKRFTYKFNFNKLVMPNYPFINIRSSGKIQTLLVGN
Method in brief: as §1

ETV6 = ETV6 (Homo sapiens, UniProt P41212 1-452)
Method in brief: as §1

ETV7 = target: T6, ETV7 (Homo sapiens, UniProt Q9Y603 1-341)
T6 sequence: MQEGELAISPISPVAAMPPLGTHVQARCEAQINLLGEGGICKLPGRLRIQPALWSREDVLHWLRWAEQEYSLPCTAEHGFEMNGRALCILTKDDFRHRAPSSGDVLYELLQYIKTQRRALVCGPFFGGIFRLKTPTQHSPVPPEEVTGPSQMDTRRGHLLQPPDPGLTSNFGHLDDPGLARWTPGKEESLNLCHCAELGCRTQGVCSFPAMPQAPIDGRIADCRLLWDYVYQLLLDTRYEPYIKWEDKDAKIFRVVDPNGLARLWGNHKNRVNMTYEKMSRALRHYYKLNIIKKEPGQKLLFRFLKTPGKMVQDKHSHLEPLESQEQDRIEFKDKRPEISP
Method in brief: as §1

ELF5 = target: T7, ELF5 (Homo sapiens, UniProt Q9UKW6-2 1-255)
T7 sequence: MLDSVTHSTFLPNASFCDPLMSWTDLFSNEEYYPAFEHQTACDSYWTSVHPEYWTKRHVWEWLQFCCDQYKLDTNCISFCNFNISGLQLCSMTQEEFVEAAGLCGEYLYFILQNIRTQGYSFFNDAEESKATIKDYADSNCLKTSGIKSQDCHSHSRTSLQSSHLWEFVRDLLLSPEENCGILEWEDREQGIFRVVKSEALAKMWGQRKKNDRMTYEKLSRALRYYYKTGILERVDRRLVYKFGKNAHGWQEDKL
Method in brief: as §1

ETV6, sequence (P41212 whole entry): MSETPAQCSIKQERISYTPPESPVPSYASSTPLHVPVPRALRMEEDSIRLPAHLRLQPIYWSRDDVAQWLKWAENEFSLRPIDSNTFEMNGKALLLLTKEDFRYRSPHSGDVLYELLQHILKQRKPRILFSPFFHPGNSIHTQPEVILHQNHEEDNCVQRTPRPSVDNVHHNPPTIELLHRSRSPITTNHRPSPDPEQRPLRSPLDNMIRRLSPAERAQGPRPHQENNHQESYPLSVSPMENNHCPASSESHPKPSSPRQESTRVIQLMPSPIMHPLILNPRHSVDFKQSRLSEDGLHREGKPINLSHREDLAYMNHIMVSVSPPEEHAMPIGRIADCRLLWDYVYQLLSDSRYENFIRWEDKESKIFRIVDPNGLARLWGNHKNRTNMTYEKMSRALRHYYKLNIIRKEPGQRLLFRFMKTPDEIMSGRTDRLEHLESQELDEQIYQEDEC

Sequence | binding signal (ERF) | binding signal (ETV3L) | binding signal (ETS2) | binding signal (SPDEF) | binding signal (ETV3) | binding signal (ETV6) | binding signal (ETV7) | binding signal (ELF5)
GCGCCC | 1.18 fold enrichment (6-mer frequency, TF over GST control) | 1.2 fold enrichment (6-mer frequency, TF over GST control) | 1.05 fold enrichment (6-mer frequency, TF over GST control) | 1.13 fold enrichment (6-mer frequency, TF over GST control) | 1.2 fold enrichment (6-mer frequency, TF over GST control) | 1.03 fold enrichment (6-mer frequency, TF over GST control) |  | 
AAAGCT | 1.02 fold enrichment (6-mer frequency, TF over GST control) | 1.01 fold enrichment (6-mer frequency, TF over GST control) | 1.03 fold enrichment (6-mer frequency, TF over GST control) |  | 1.04 fold enrichment (6-mer frequency, TF over GST control) | 1.09 fold enrichment (6-mer frequency, TF over GST control) | 1.03 fold enrichment (6-mer frequency, TF over GST control) | 1.01 fold enrichment (6-mer frequency, TF over GST control)
GTCACT | 1.07 fold enrichment (6-mer frequency, TF over GST control) | 1.08 fold enrichment (6-mer frequency, TF over GST control) | 1.13 fold enrichment (6-mer frequency, TF over GST control) |  | 1.01 fold enrichment (6-mer frequency, TF over GST control) |  | 1.09 fold enrichment (6-mer frequency, TF over GST control) | 1.07 fold enrichment (6-mer frequency, TF over GST control)
ATAAAG | 1.02 fold enrichment (6-mer frequency, TF over GST control) | 1.01 fold enrichment (6-mer frequency, TF over GST control) | 1 fold enrichment (6-mer frequency, TF over GST control) |  | 1.05 fold enrichment (6-mer frequency, TF over GST control) | 1.03 fold enrichment (6-mer frequency, TF over GST control) | 1.09 fold enrichment (6-mer frequency, TF over GST control) | 1.03 fold enrichment (6-mer frequency, TF over GST control)
TCTAGG | 1.03 fold enrichment (6-mer frequency, TF over GST control) | 1.08 fold enrichment (6-mer frequency, TF over GST control) | 1.02 fold enrichment (6-mer frequency, TF over GST control) |  | 1.12 fold enrichment (6-mer frequency, TF over GST control) | 1.02 fold enrichment (6-mer frequency, TF over GST control) | 1.16 fold enrichment (6-mer frequency, TF over GST control) | 1.07 fold enrichment (6-mer frequency, TF over GST control)
GCTCGA | 1.24 fold enrichment (6-mer frequency, TF over GST control) | 1.26 fold enrichment (6-mer frequency, TF over GST control) | 1.19 fold enrichment (6-mer frequency, TF over GST control) |  | 1.14 fold enrichment (6-mer frequency, TF over GST control) | 1.25 fold enrichment (6-mer frequency, TF over GST control) | 1.11 fold enrichment (6-mer frequency, TF over GST control) | 1.1 fold enrichment (6-mer frequency, TF over GST control)
GACTTT | 1.09 fold enrichment (6-mer frequency, TF over GST control) | 1.13 fold enrichment (6-mer frequency, TF over GST control) | 1.17 fold enrichment (6-mer frequency, TF over GST control) |  | 1.14 fold enrichment (6-mer frequency, TF over GST control) | 1.14 fold enrichment (6-mer frequency, TF over GST control) | 1.2 fold enrichment (6-mer frequency, TF over GST control) | 1.13 fold enrichment (6-mer frequency, TF over GST control)
AGGCTC | 1.14 fold enrichment (6-mer frequency, TF over GST control) | 1.08 fold enrichment (6-mer frequency, TF over GST control) | 1.02 fold enrichment (6-mer frequency, TF over GST control) |  | 1.01 fold enrichment (6-mer frequency, TF over GST control) | 1.16 fold enrichment (6-mer frequency, TF over GST control) | 1.04 fold enrichment (6-mer frequency, TF over GST control) | 1.04 fold enrichment (6-mer frequency, TF over GST control)
AGCTGC | 1.17 fold enrichment (6-mer frequency, TF over GST control) | 1.07 fold enrichment (6-mer frequency, TF over GST control) | 1.17 fold enrichment (6-mer frequency, TF over GST control) |  | 1.16 fold enrichment (6-mer frequency, TF over GST control) | 1.11 fold enrichment (6-mer frequency, TF over GST control) | 1.16 fold enrichment (6-mer frequency, TF over GST control) | 1.06 fold enrichment (6-mer frequency, TF over GST control)
AACAGC | 1.15 fold enrichment (6-mer frequency, TF over GST control) | 1.05 fold enrichment (6-mer frequency, TF over GST control) | 1.08 fold enrichment (6-mer frequency, TF over GST control) |  | 1.13 fold enrichment (6-mer frequency, TF over GST control) | 1.1 fold enrichment (6-mer frequency, TF over GST control) | 1.21 fold enrichment (6-mer frequency, TF over GST control) | 1.09 fold enrichment (6-mer frequency, TF over GST control)
